The whole screen tested about 310,000 compounds, of which about 1,000 (0.32%) were called active. No rule for the calls is given here. The list is a sample of the results. Results with a measured potency or affinity are listed apart.
Test: Inhibition of PhoP regulon, Salmonella typhi GFP reporter cells, confirmation, 4 h (AID 1850);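 also: 0% = induced wells with vehicle and 100% = uninduced wells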
Conditions: Salmonella Typhi PhoP-promoter GFP reporter, fluorescence, at 50 µM, hits give high values

Row | Structure (SMILES) | inhibition
1 | COc1cc(OC)cc(C(=O)NNC(=O)c2ccc(S(=O)(=O)N(C)c3ccccc3OC)cc2)c1 | 15.6% (inactive)
2 | Cc1cc(N/N=C/c2ccc(O)cc2O)c2ccccc2n1 | -3.45% (inactive)
3 | Cc1cc(N/N=C/c2ccc(N(C)C)cc2)c2ccccc2n1 | 0.75% (inactive)
4 | COc1ccc(Nc2cc(C)nc3ccccc23)cc1 | 13.4% (inactive)
5 | Cc1cc(N/N=C/c2ccccc2O)c2ccccc2n1 | -0.61% (inactive)
6 | Cc1cccc(Nc2cc(C)nc3ccccc23)c1 | 5.71% (inactive)
7 | COc1cccc2c(N/N=C/c3ccc(O)c(O)c3)cc(C)nc12 | -4.34% (inactive)
8 | Cc1cccc(N2C(=O)C(Oc3ccc(Cl)cc3Cl)C2C(=O)O)c1C (centres undefined) | -8.69% (inactive)
9 | Cc1nnc(Cn2cnc3c2c(=O)n(C)c(=O)n3C)o1 | 6.26% (inactive)
10 | O=C(COc1ccc(/C=N/NC(=O)c2ccncc2)cc1)Nc1ccccc1 | -0.13% (inactive)
11 | CCOC(=O)c1c(-c2ccccc2)oc2ccc(OCC(O)CN(C)C)cc12 (centres undefined) | -1.17% (inactive)
12 | CCOC(=O)c1c(-c2ccccc2)oc2ccc(OCC)cc12 | -1.51% (inactive)
13 | Cc1ccc(-n2ncc3c(SCc4ccccn4)ncnc32)c(C)c1 | -1.44% (inactive)
14 | c1ccc(Cn2ccc(-c3cnc(-c4ccccc4)s3)n2)cc1 | 9.82% (inactive)
15 | Nc1[nH]ncc1-c1ccc(Cl)cc1 | 9.56% (inactive)
16 | Nc1[nH]ncc1-c1ccc(F)cc1 | -6.64% (inactive)
17 | CCc1nnc(NC(=O)Nc2ccccc2OC)s1 | 1.12% (inactive)
18 | COc1ccccc1/C=N/NC(=O)c1cccc(NC(=O)c2ccccc2C)c1 | 8.56% (inactive)
19 | CCc1ccc(N2CC(C(=O)N/N=C/c3ccccc3)CC2=O)cc1 (centres undefined) | -5.31% (inactive)
20 | O=C(N/N=C/c1cc(Cl)cc([N+](=O)[O-])c1O)NC12CC3CC(CC(C3)C1)C2 | 7.74% (inactive)
21 | CCc1ccc(N2CC(C(=O)N/N=C/c3cccc([N+](=O)[O-])c3)CC2=O)cc1 (centres undefined) | -13.7% (inactive)
22 | CC(C)(C)N/N=C/c1cc(Cl)cc([N+](=O)[O-])c1O | -7.27% (inactive)
23 | Cc1cc(C(=O)N/N=C/c2cc(Cl)cc([N+](=O)[O-])c2O)c2ccccc2n1 | 15.1% (inactive)
24 | COc1ccc(N2CC(C(=O)Nc3ccc([N+](=O)[O-])cc3Br)CC2=O)cc1 (centres undefined) | 6.01% (inactive)

Row | Structure (SMILES) | inhibition
25 | COc1ccc(N2CC(C(=O)N/N=C/c3ccc([N+](=O)[O-])cc3)CC2=O)cc1 (centres undefined) | 0.01% (inactive)
26 | CCCCNC(=O)CCn1c(=O)c2ccccc2n(Cc2ccc(Cl)cc2)c1=O | 5.58% (inactive)
27 | CCOC(=O)C(C)Oc1cccc2c(=O)n(CC(=O)N3CCCc4ccccc43)ccc12 (centres undefined) | 2.67% (inactive)
28 | COc1ccc(Cn2c(=O)oc3ccc(C)cc32)cc1 | 10.7% (inactive)
29 | O=C(CSc1ccccc1)Nc1ccc(N2CCOCC2)c(F)c1 | -2.5% (inactive)
30 | Cc1ccc(CC2C(=O)N(C)C(=O)N(C)C2=O)s1 | 5.58% (inactive)
31 | CCOc1ccc(N(CC(=O)Nc2ccc(OC)cc2)S(=O)(=O)c2c(C)[nH]c(=O)[nH]c2=O)cc1 | -6.24% (inactive)
32 | NCCc1nnc(SCC(N)=O)o1 | -11.5% (inactive)
33 | O=[N+]([O-])c1cc(Cl)cc(/C=N/NC(=S)Nc2cc(S(=O)(=O)N3CCOCC3)ccc2Cl)c1O | -3.6% (inactive)
34 | O=C(N/N=C/c1cccc([N+](=O)[O-])c1)c1cccc2cc[nH]c12 | -2.43% (inactive)
35 | O=C(N/N=C/c1cc([N+](=O)[O-])ccc1O)C1C2CCCCC21 (centres undefined) | -4.14% (inactive)
36 | O=C(N/N=C/c1cc([N+](=O)[O-])ccc1O)C1CCCCC1 | -0.28% (inactive)
37 | O=S(=O)(c1ccc(NC(=S)N/N=C/c2ccc(O)c(O)c2)cc1)N1CCOCC1 | 9.73% (inactive)
38 | O=C(N/N=C/c1ccc([N+](=O)[O-])cc1)c1cccc2cc[nH]c12 | 20.2% (inactive)
39 | Cc1ccc(NC(=O)CCC(=O)N/N=C/c2cc([N+](=O)[O-])ccc2O)cc1 | -3.42% (inactive)
40 | Cc1ccccc1NC(=O)CCC(=O)N/N=C/c1cc([N+](=O)[O-])ccc1O | -5.84% (inactive)
41 | CCOCCCN(C(=O)Cn1nnc(-c2ccc(C)o2)n1)C(C(=O)NCC1CCCO1)c1ccc(F)cc1 (centres undefined) | 5.95% (inactive)
42 | CN(C)/C=C1\C(=O)Oc2ccccc2C1=O | 20.1% (inactive)
43 | Cn1c(SCc2cccc(F)c2)nnc1-c1cnccn1 | -1.53% (inactive)
44 | O=C(NCc1cc(C(F)(F)F)cc(C(F)(F)F)c1)C1CC(c2ccccc2F)=NO1 (centres undefined) | -1.16% (inactive)
45 | CN1CCN(C(=O)c2cc3cc(F)ccc3[nH]2)CC1 | 10.7% (inactive)
46 | CN1CCN(C(=O)c2cc3cc(Cl)ccc3[nH]2)CC1 | -3.23% (inactive)
47 | CCOC(=O)N1CCN(C(=O)c2cc3cc(F)ccc3[nH]2)CC1 | 7.38% (inactive)
48 | CCOC(=O)N1CCN(C(=O)c2cc3cc(Cl)ccc3[nH]2)CC1 | -18% (inactive)

Row | Structure (SMILES) | inhibition
49 | COC(=O)c1c(O)cc(C(C)(C)C)n(-c2ccc(F)cc2)c1=O | -3.64% (inactive)
50 | Cc1ccc(Cn2c(=N)c(C(=O)NC3CCCC3)cc3c(=O)n4ccccc4nc32)cc1 | -16.4% (inactive)
51 | O=C(CCN1CCN(c2ccccc2)CC1)Nc1ccc(Cl)cc1 | 11.6% (inactive)
52 | O=C(CCN1CCOCC1)c1ccc(Br)cc1 | 24.1% (inactive)
53 | COc1ccc(C(=O)CCN2CCN(c3ccc(OC)cc3)CC2)cc1 | 11.8% (inactive)
54 | O=C(NCCN1CCN(C(=O)c2ccc(Br)cc2)CC1)c1ccc(Br)cc1 | -4.36% (inactive)
55 | O=C(CCC(=O)N1CCN(c2ccccc2F)CC1)c1ccc(F)cc1 | 4.65% (inactive)
56 | O=C(c1ccc(Br)cc1)N1CCN(Cc2ccccc2)CC1 | -4.12% (inactive)
57 | COc1ccc(C(=O)CCN2CCN(c3ccccc3F)CC2)cc1 | 8.74% (inactive)
58 | O=C(CCN1CCN(c2ccc([N+](=O)[O-])cc2)CC1)c1ccc(Cl)cc1 | -10.4% (inactive)
59 | C#Cc1ccc([C@@H]2C=C(C(=O)NCc3ccccc3)O[C@H](OCCCCO)C2)cc1 | -19.4% (inactive)
60 | CCCCn1c(N)c(N(CCC(C)C)C(=O)c2sc3nc4n(c(=O)c3c2C)CCC4)c(=O)[nH]c1=O | -5.32% (inactive)
61 | O=C(Nc1ccnn1C1CCN(CCCc2ccccc2)CC1)c1ccccc1 | -0.47% (inactive)
62 | O=C(CCN1C(=O)/C(=C/c2cccs2)SC1=S)Nc1ccc(C(=O)O)cc1 | 1.33% (inactive)
63 | Cc1cc(O)cc(O)c1C(=O)Cc1cscn1 | 5.71% (inactive)
64 | CCOC(=O)Nc1nc(C)c(C(=O)c2ccc(Cl)cc2)s1 | -3.7% (inactive)
65 | O=C1c2ccccc2C(=O)N1CCc1ccccc1 | 2.79% (inactive)
66 | CN1CCN(c2nc(C#N)cc(-c3ccccc3)n2)CC1 | 6.67% (inactive)
67 | CO[C@@]1(NC(=O)CSCC#N)C(=O)N2C(C(=O)O)=C(CSc3nnnn3C)CS[C@@H]21 | -5.33% (inactive)
68 | Cn1nnnc1SCC1=C(C(=O)O)N2C(=O)C(NC(=O)C3CC3c3ccccc3)C2SC1 (centres undefined) | -4.57% (inactive)
69 | CCc1nccn1CCC(=O)N1CCCC(Nc2ccc(F)cc2)C1 (centres undefined) | -1.62% (inactive)
70 | O=C1Nc2c(c(=O)[nH]c(=O)n2Cc2ccccc2)C1(NS(=O)(=O)c1ccccc1)C(F)(F)F (centres undefined) | -5.69% (inactive)
71 | CN(C)C1=NC[C@H](Cc2ccccc2)N1CCCC1CCCCC1 | 4.81% (inactive)
72 | NC1=NC[C@H](c2ccccc2)N1CC1CCCCC1 | -20.2% (inactive)

Row | Structure (SMILES) | inhibition
73 | NC1=NC[C@H](Cc2ccc(O)cc2)N1CC1CCCCC1 | 5.76% (inactive)
74 | NC1=NC[C@H](Cc2ccccc2)N1CC1CCCCC1 | 2.62% (inactive)
75 | CCCCN1C(N)=NC[C@H]1Cc1ccc(O)cc1 | 1.82% (inactive)
76 | NCCCC[C@H]1CN=C(N)N1CCCCC1CCCCC1 | 7.18% (inactive)
77 | CCCCN1C(N)=NC[C@@H]1Cc1ccc(O)cc1 | -19.3% (inactive)
78 | CCCCN1C(N)=NC[C@@H]1c1ccccc1 | -18.5% (inactive)
79 | O=[N+]([O-])c1cccc(-c2nc(-c3ccccn3)no2)c1 | 1.8% (inactive)
80 | Cc1ccc(S(=O)(=O)c2c[nH]c3cc4c(cc3c2=O)OCO4)cc1 | 7.08% (inactive)
81 | CCCCCOc1ccc(C(=O)NCC2(c3ccccc3)CCOCC2)cc1 | 4.92% (inactive)
82 | CCCC(=O)N1CCN(c2ccc(NC(=O)c3cccs3)cc2)CC1 | -2.61% (inactive)
83 | O=S(CCc1ccncc1)Cc1ccccc1 (centres undefined) | 4.99% (inactive)
84 | CCOC(=O)c1cnc2ccc(Br)cc2c1NCCO | -7.98% (inactive)
85 | COc1cccc(C(=O)Nn2cnnc2)c1 | 4.98% (inactive)
86 | COc1cc(C(=O)N2C[C@H]3CC[C@H]2C3)ccc1OC1CCN(C(C)=O)CC1 | -7.38% (inactive)
87 | Cc1ccc(-c2cc(C(F)F)nc(NCC3CCCO3)n2)cc1 (centres undefined) | -6.89% (inactive)
88 | CC1(N(O)/C=C2\C=CC=CC2=O)CCCCC1=O (centres undefined) | 0.16% (inactive)
89 | COc1ccccc1NC(=O)/C(=C\c1cccnc1)NC(=O)c1ccccc1 | -1.82% (inactive)
90 | Cc1cc(C)n(-c2nc(SCC(=O)O)c3c4c(sc3n2)CCCC4)n1 | 7.15% (inactive)
91 | Cc1cc(C)n(-c2nc(NCCO)c3c4c(sc3n2)CCCC4)n1 | -17% (inactive)
92 | Cc1cc(C)n(-c2nc(SCCN(C)C)c3c4c(sc3n2)COC(C)(C)C4)n1 | -1.09% (inactive)
93 | Cc1cc(C)n(-c2nc(NCCCN(C)C)c3c4c(sc3n2)CCCC4)n1 | -3.88% (inactive)
94 | Cc1c(N2C(=O)CSC2c2ccco2)c(=O)n(-c2ccccc2)n1C (centres undefined) | 13.9% (inactive)

— PubChem BioAssay AID1850 (Southern Research Specialized Biocontainment Screening …, 2009)
